Compound activity as filed in PubChem.
VP16 counter: VP16 counterscreen qHTS for inhibitors of ROR gamma transcriptional activity | Drosophila S2 Gal4-VP16 UAS-luciferase, luminescence, 20 h | Potency, µM (doses to about 53.6 µM), inactives show at the top dose activity, negative = inhibition, usual class: inhibitors | 310,000 compounds, 3.5% hits;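 further: Gal4-VP16 expression switched on by copper sulfate through the metallothionein promoter; potency means the concentration at half of the fitted maximal effect; nearly all actives have a fitted effect of over 50% in size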
TSHR antag: Antagonists of the Thyroid Stimulating Hormone Receptor: HTS campaign; Thyrotropin receptor (Homo sapiens), P16473; TSHR-expressing cells, TSH-stimulated cAMP HTRF, 2 h; active compounds read low; activity change, negative = inhibition, % at 11.5 µM; 330,000 compounds, 0.2% hits; AID 504810, 2011;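 active means activity change below a set negative limit, meaning inhibition stronger than a set level, cut at about -70% in these data; inconclusive means activity change between two set negative limits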
Target sequence (P16473 whole entry, looked up): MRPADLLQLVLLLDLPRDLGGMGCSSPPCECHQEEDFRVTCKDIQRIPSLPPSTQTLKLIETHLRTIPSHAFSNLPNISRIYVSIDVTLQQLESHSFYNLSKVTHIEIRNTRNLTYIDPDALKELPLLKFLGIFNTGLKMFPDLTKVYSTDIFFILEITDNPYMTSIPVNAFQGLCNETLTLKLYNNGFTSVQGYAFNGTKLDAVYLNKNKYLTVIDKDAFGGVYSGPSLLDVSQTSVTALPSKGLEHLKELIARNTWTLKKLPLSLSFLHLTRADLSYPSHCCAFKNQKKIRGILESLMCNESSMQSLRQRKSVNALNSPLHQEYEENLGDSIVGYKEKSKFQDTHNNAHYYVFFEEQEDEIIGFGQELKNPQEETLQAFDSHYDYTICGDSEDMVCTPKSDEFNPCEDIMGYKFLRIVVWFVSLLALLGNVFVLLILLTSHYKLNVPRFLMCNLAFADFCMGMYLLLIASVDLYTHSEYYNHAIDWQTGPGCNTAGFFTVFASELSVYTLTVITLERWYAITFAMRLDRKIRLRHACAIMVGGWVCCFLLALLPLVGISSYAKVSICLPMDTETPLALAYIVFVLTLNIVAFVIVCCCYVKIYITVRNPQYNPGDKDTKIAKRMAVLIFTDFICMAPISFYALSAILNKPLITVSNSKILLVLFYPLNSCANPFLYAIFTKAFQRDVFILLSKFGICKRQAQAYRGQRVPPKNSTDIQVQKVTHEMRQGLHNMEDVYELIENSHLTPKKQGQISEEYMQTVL
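Competitive HTRF cAMP read-out (cryptate anti-cAMP antibody, cAMP-d2; 30 min, room temperature) in freshly harvested TSHR cells. Compounds added before TSH at EC80 (4nM final), followed by 2 hours' incubation at 37 deg C.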
ELG1 DNA repair: qHTS screen for small molecules that inhibit ELG1-dependent DNA repair in human embryonic kidney (HEK293T) cells expressing luciferase-tagged ELG1 | HEK293T ELG1-luciferase reporter, luminescence, 16 h; DNA damage induced by 5-fluorouridine | Potency, µM (titrated, usually from 46.1 µM), inactives show at the top dose activity change, negative = inhibition, usual class: inhibitors | 330,000 compounds, 2.3% hits | AID 504467, 2011; further: potency means the concentration at half of the fitted maximal effect; nearly all actives have a fitted effect of over 55% in size
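Step one: seed 2,000 cells per well. Step two: pin-transfer compound or DMSO alongside 5-fluorouridine. Step three: incubate 16 hr, 37 °C, 5% CO2. Step four: add ONE-Glo, wait 30 min, read luminescence.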
FBPA coupling cs: qHTS Assay for Inhibitors of Fructose-1,6-bisphosphate Aldolase from Giardia Lamblia: Coupling assay counterscreen | coupling enzyme system counterscreen, AmpLite Red fluorescence | activity change, negative = inhibition, % at 58.2 µM, hits read low | 290,000 compounds, 0.67% hits; in the data active means activity change below about -30%
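First, compound is pin-transferred into glyceraldehyde-3-phosphate coupling-enzyme reagent at 57.5 uM final and held 10 min at RT. Next, substrate, coupling system and AmpLite Red are added. After 20 min RT, fluorescence (525/598 nm) is read.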
RORgamma inh: qHTS for inhibitors of ROR gamma transcriptional activity; AID 2551, 2010; Nuclear receptor ROR-gamma (Mus musculus), P51450; Potency, µM (titrated, usually from 53.6 µM), for inactives: top-dose activity change, negative = inhibition, actives largely listed as inhibitors; 310,000 compounds, 5.4% hits; Drosophila S2 Gal4-RORgamma UAS-luciferase reporter, 20 h; further: potency means the concentration at half of the fitted maximal effect; nearly all actives have a fitted effect of over 60% in size
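Compounds are pin-transferred onto Drosophila Schneider cells expressing a copper-inducible Gal4–ROR gamma transactivation domain fusion. After 1 hr, copper sulfate is added to 700 uM final; luciferase is read 20 hr later.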
* hit, by the source's call; [ ] = another dose, or the depositor's remark. The list is not random: actives were taken first. Their share in the collection is about 8%. Unless noted, the call rests on the fitted dose curve; in most records, active means well fitted curve in the direction sought with a large enough effect; inconclusive means small, poorly fitted or top-dose-only effect, or another doubt; inactive means no such curve, though single readings can be large; an effect the other way counts as inactive or inconclusive. On the % scale 0 is the no-effect control and ±100 the full control effect.

`O=Cc1cn(CCC(=O)O)nc1-c1cccc2ccccc12` gave VP16 counter 11µM*, TSHR antag 5, ELG1 DNA repair 1%, FBPA coupling cs 1 and RORgamma inh 3.2µM*.
Screening CNC(=O)CC1C(=O)N(c2ccc(OC)cc2)C(=S)N1NC(=O)c1cccc(F)c1 (stereo not given) returned VP16 counter inconclusive, TSHR antag 12, ELG1 DNA repair 13%, FBPA coupling cs 5 and RORgamma inh 7.1µM*.
For COc1cc2[nH]c(=S)nc(NCCCOC(C)C)c2cc1OC the results were VP16 counter inconclusive, TSHR antag 20, ELG1 DNA repair inconclusive, FBPA coupling cs 1 and RORgamma inh 16µM*.
For CC(C)C[C@@H](CC(=O)N[C@@H](CCC(=O)O)CC(=O)O)NC(=O)[C@@H]1CNCC[C@H]1NC(=O)C[C@@H](NC(=O)C[C@H](Cc1c[nH]c2ccccc12)NC(=O)[C@@H]1CCCC[C@H]1N)C(C)C the results were VP16 counter -11%, FBPA coupling cs 1 and RORgamma inh 20%.
For Fc1ccccc1/C=N/NC(=S)Nc1ccc(Cl)cc1Cl the results were VP16 counter 1.3µM*, TSHR antag 25, ELG1 DNA repair inconclusive, FBPA coupling cs 4 and RORgamma inh 0.63µM*.
Screening COc1ccc(/C=N/n2cnn(Cc3ccccc3Cl)c2=S)cc1 returned VP16 counter -24%, TSHR antag -13, ELG1 DNA repair inconclusive, FBPA coupling cs 0 and RORgamma inh -1%.
For O=C(Cn1cncn1)N/N=C/c1ccncc1 the results were VP16 counter 3%, TSHR antag 7, ELG1 DNA repair 10%, FBPA coupling cs 2 and RORgamma inh -2%.
`CCc1ccc(NC(=O)COc2ccc(/C=C(/C#N)c3nc4ccccc4[nH]3)cc2OC)cc1` gave VP16 counter 3.2µM*, TSHR antag 16, ELG1 DNA repair inconclusive, FBPA coupling cs 7 and RORgamma inh 2.8µM*.
CCc1nnc(NC(=O)CCC(=O)N2CCN(Cc3ccc(C)cc3C)CC2)s1 was read as VP16 counter -24%, TSHR antag 17, ELG1 DNA repair -2% and RORgamma inh 37%.
`O=C(COCc1cc(-c2ccco2)on1)NC1CCCCC1` gave VP16 counter -1%, TSHR antag 17, ELG1 DNA repair 13% and RORgamma inh 27%.
Screening CCOC(=O)c1nn(-c2ccccc2C)c(=O)c2c(N)scc12 returned VP16 counter -14%, TSHR antag 8, ELG1 DNA repair 9%, FBPA coupling cs -55* and RORgamma inh -4%.
Screening Cc1nc(-c2coc3cc(OCC(=O)O)ccc3c2=O)cs1 returned VP16 counter 6.3µM*, TSHR antag 10, ELG1 DNA repair 12%, FBPA coupling cs -2 and RORgamma inh 7.1µM*.
Screening CN=C1S/C(=C\c2ccc(N3CCOCC3)cc2C)C(=O)N1C returned VP16 counter 0%, TSHR antag 0, ELG1 DNA repair 8.2µM*, FBPA coupling cs 2 and RORgamma inh 33%[10 µM].
For CCC(=O)O[C@@]1(C(=O)CCl)C(C)CC2C3CCC4=CC(=O)C=C[C@@]4(C)[C@]3(F)C(O)C[C@]21C (stereo not given in full) the results were VP16 counter -18%, FBPA coupling cs -6 and RORgamma inh inconclusive.
Cc1ccc(NC(=S)N(CCN(C)C)C(C)c2ccco2)cc1C (stereo not given) was read as VP16 counter inconclusive, TSHR antag 19, ELG1 DNA repair -18%, FBPA coupling cs 1 and RORgamma inh 19%.
For NCCCCCc1nnc(SCc2ccc(Cl)c(Cl)c2)o1 the results were VP16 counter 10µM*, TSHR antag 8, ELG1 DNA repair 1%, FBPA coupling cs -3 and RORgamma inh inconclusive.
Screening COc1ccccc1N1CCN(C(c2cc3ccc(C)cc3[nH]c2=O)c2nnnn2C2CCCC2)CC1 (stereo not given) returned VP16 counter 1%, TSHR antag -13, ELG1 DNA repair inconclusive, FBPA coupling cs -34* and RORgamma inh 33%.
For COC(=O)CN1C(=O)C(C)(C)Oc2ccc(C(=O)Nc3ccccc3F)cc21 the results were VP16 counter 8%, TSHR antag -13, ELG1 DNA repair -17%, FBPA coupling cs 2 and RORgamma inh 1%.
